Experimental data as given in PubChem BioAssay (Tox21).
Values joined by “and” are separate entries in the source; they are usually repeats but may differ in a detail not shown here. Equal values may be shown once. Inconclusive results are not listed. A call without a number means that no potency is given here. The source holds several records for some structures; these can differ, active in one and inactive in another. Active and inactive are the calls of the source. Unless noted, calls follow the shape of the dose curve; as a rule, active = well fitted curve in the direction sought with a large enough effect in the repeat runs; inconclusive = weak or mixed curves; inactive = no such curve, though single readings can be large; an effect the other way counts as inactive or inconclusive.

Columns and labels:
[1] = qHTS RealTime-Glo MT Cell Viability Assay in HEK293 cells - 0 hour (AID 1224880); also: nearly all actives have a fitted effect of over 45% in size; also: potency is read from the fitted curve at half-maximal effect
Outline: (§1)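 600 HEK293 cells per well, dispensed already mixed with RealTime-Glo MT reagents. Compound dosing came 5 h later. The same wells were read for luminescence at 0, 8, 16, 24, 32 and 40 h of exposure at 37 C.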

[2] = A CellTox Green Cytotoxicity Assay to monitor cytotoxicity in HEK293 cells - 32 hour (AID 1224881); also: nearly all actives have a fitted effect of over 40% in size; also: potency is read from the fitted curve at half-maximal effect
Outline: (§2)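 Dead-cell fluorescence measured kinetically: asymmetric cyanine dye, HEK293, 600 cells/well, 5 h settle, 23 nL cpd/DMSO, 37 C, reads 0–40 h every 8 h.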

[3] = A CellTox Green Cytotoxicity Assay to monitor cytotoxicity in HepG2 cells - 0 hour (AID 1224882); also: nearly all actives have a fitted effect of over 35% in size; also: potency is read from the fitted curve at half-maximal effect
Outline: (§3)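 First, HepG2 cells (600/well) mixed with reagent were plated; second, after 5 h at 37 C they received compounds via pintool; third, fluorescence was measured at 0 h through 40 h at 8 h intervals.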

[4] = A CellTox Green Cytotoxicity Assay to monitor cytotoxicity in HepG2 cells - 32 hour (AID 1224883); also: nearly all actives have a fitted effect of over 50% in size; also: potency is read from the fitted curve at half-maximal effect
Outline: as §3

[5] = A CellTox Green Cytotoxicity Assay to monitor cytotoxicity in HEK293 cells - 8 hour (AID 1224884); also: nearly all actives have a fitted effect of over 35% in size; also: potency is read from the fitted curve at half-maximal effect
Outline: as §2

[6] = qHTS RealTime-Glo MT Cell Viability Assay in HepG2 cells - 16 hour (AID 1224885); also: nearly all actives have a fitted effect of over 50% in size; also: potency is read from the fitted curve at half-maximal effect
Outline: (§4)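 Cell number in HepG2 cultures estimated from NanoLuc luminescence generated by metabolic reduction of a prosubstrate by living cells. The homogeneous, nonlytic format allowed repeated reads at 0, 8, 16, 24, 32 and 40 h of compound exposure.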

[7] = qHTS RealTime-Glo MT Cell Viability Assay in HEK293 cells - 24 hour (AID 1224886); also: nearly all actives have a fitted effect of over 50% in size; also: potency is read from the fitted curve at half-maximal effect
Outline: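 Homogeneous bioluminescent viability format in HEK293 cells (600 cells/well). Following 5 h at 37 C/5% CO2, 23 nL compound was pintooled; the signal was measured repeatedly during 40 h incubation.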

[8] = qHTS RealTime-Glo MT Cell Viability Assay in HEK293 cells - 8 hour (AID 1224887); also: top concentration of the series differs between compounds; nearly all actives have a fitted effect of over 50% in size
Outline: as §1

[9] = A CellTox Green Cytotoxicity Assay to monitor cytotoxicity in HEK293 cells - 16 hour (AID 1224888); also: nearly all actives have a fitted effect of over 35% in size; also: potency is read from the fitted curve at half-maximal effect
Outline: as §2

[10] = qHTS RealTime-Glo MT Cell Viability Assay in HepG2 cells - 0 hour (AID 1224889); also: nearly all actives have a fitted effect of over 50% in size; also: potency is read from the fitted curve at half-maximal effect
Outline: as §4

[11] = A CellTox Green Cytotoxicity Assay to monitor cytotoxicity in HepG2 cells - 8 hour (AID 1224890); also: nearly all actives have a fitted effect of over 45% in size; also: potency is read from the fitted curve at half-maximal effect
Outline: as §3

[12] = qHTS assay to identify small molecule antagonists of the estrogen receptor alpha (ER-alpha) signaling pathway using the BG1 cell line in the presence of 0.1 nM 17-beta-estradiol - cell viability counter screen (AID 1259241); also: nearly all actives have a fitted effect of over 40% in size; also: potency is read from the fitted curve at half-maximal effect
Outline: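 Cells were plated and left 24 hr, compounds in DMSO were pinned in, 17beta-estradiol was added to 0.1 nM final, and after 22 hr CellTiter-Fluor reagent was added for 30 min before fluorescence was read.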

[13] = qHTS assay to identify small molecule antagonists of the androgen receptor (AR) signaling pathway using the MDA cell line in the presence of 0.5 nM R1881 - cell viability counter screen (AID 1259242); also: nearly all actives have a fitted effect of over 45% in size
Outline: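 qHTS format. MDA-kb2 (MMTV-luc, AR/GR responsive) + cpd + 0.5 nM R1881 final, 16 hr 37C/0% CO2 → CellTiter-Fluor 30 min → fluorescence intensity.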

[14] = target: Estrogen receptor (Homo sapiens) (UniProt P03372); assay: qHTS assay to identify small molecule antagonists of the estrogen receptor alpha (ER-alpha) signaling pathway using the BG1 cell line in the presence of 0.1 nM 17-beta-estradiol (AID 1259244); also: nearly all actives have a fitted effect of over 50% in size; also: potency is read from the fitted curve at half-maximal effect
Estrogen receptor (Homo sapiens), sequence (P03372 whole entry, looked up): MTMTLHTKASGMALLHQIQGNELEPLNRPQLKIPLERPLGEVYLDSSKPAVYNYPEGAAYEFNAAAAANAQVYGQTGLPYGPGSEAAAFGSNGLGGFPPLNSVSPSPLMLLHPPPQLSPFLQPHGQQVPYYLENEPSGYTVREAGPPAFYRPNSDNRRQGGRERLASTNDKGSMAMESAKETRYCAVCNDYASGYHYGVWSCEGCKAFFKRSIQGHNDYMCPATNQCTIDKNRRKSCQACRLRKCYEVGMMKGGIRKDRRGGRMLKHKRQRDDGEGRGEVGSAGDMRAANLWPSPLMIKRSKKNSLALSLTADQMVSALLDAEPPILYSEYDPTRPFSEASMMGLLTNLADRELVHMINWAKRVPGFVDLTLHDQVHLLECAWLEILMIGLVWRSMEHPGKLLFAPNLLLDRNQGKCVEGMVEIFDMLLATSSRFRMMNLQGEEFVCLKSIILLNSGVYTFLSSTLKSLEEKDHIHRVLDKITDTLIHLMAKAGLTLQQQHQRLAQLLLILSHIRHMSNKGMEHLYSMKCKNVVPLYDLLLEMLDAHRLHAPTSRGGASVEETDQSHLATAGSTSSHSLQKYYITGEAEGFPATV
Outline: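 Reporter is a stably transfected luciferase under four estrogen responsive elements in VM7Luc4E2 cells expressing native full-length ER-alpha; inhibition of 0.1 nM (final) 17beta-estradiol-driven signal over 22 h is read by luminescence.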

[15] = qHTS assay to identify small molecule HDAC inhibitors (AID 1259364); also: potency is read from the fitted curve at half-maximal effect;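 also: wild-type HCT-116 cells with endogenous class I/II HDAC activity; nearly all actives have a fitted effect of over 45% in size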
Outline: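 Quantitative high-throughput format: overnight-seeded HCT-116 cells got compounds for 2 hr at 37C; HDAC-Glo I/II reagent added, 30 min RT, luminescence measured.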

[16] = qHTS assay to identify small molecule HDAC inhibitors - cell viability counter screen (AID 1259365)
Outline: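 Counter screen in wild-type HCT-116 cells: compounds dissolved in DMSO are pin-transferred onto overnight-plated cells and left 2hr at 37C. ATP-based CellTiter-Glo luminescence then measures viable cells.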

[17] = qHTS assay to identify small molecule agonists of the sonic hedgehog signaling (Shh) pathway - cell viability counter screen (AID 1259366); also: nearly all actives have a fitted effect of over 50% in size; also: potency is read from the fitted curve at half-maximal effect
Outline: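 Cells are plated at 2,000 per well and left 4hr at 37C, 5% CO2 before compound addition. After 23hr of treatment, CellTiter-Fluor reagent is added for 1hr at 37C and fluorescence is measured.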

[18] = qHTS assay to identify small molecule antagonists of the sonic hedgehog signaling (Shh) pathway - cell viability counter screen (AID 1259367); also: nearly all actives have a fitted effect of over 55% in size; also: potency is read from the fitted curve at half-maximal effect
Outline: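 Tox21 library chemicals were tested on a Gli1-Luc NIH/3T3 clone (2,000 cells/well) stimulated by conditioned medium; viability was quantified as fluorescence from CellTiter-Fluor reagent added at 23 hr.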

[19] = target: Androgen receptor (Homo sapiens) (UniProt P10275); assay: qHTS assay to identify small molecule antagonists of the androgen receptor (AR) signaling pathway using the MDA cell line in the presence of 0.5 nM R1881 (AID 1259243); also: nearly all actives have a fitted effect of over 50% in size; also: potency is read from the fitted curve at half-maximal effect
Androgen receptor (Homo sapiens), sequence (P10275 whole entry, looked up): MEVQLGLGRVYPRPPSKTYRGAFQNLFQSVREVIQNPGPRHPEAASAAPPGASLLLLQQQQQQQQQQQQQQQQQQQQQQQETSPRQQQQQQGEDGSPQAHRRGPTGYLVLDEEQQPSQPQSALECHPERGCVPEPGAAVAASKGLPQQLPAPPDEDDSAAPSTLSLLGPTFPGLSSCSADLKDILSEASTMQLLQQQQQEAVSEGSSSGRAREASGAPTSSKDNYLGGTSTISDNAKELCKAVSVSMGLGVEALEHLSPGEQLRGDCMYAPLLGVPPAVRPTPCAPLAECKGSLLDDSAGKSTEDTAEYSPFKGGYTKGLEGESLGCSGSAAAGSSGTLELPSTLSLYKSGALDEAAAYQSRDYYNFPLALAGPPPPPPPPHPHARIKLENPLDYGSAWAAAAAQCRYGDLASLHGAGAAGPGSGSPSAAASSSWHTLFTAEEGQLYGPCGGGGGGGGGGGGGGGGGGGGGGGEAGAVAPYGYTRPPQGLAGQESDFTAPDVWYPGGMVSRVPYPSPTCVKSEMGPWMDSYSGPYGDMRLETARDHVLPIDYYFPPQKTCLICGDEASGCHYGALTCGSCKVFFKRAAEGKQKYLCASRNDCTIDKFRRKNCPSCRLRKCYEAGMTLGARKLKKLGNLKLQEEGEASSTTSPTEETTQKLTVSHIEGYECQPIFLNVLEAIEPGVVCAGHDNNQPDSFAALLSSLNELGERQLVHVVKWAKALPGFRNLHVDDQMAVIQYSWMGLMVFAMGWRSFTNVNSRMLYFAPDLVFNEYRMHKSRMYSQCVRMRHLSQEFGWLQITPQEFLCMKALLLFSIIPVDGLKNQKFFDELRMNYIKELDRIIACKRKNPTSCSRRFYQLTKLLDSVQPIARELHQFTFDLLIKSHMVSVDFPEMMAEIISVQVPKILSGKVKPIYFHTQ
Outline: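 Antagonist mode quantitative HTS in MDA-kb2 MMTV-luciferase cells, agonist R1881 at 0.5 nM final, 16 hr exposure at 37C and 0% CO2, luminescent detection.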

[20] = qHTS assay to identify small molecule phospholipidosis (PLD) inducers (AID 1259344; active = well fitted curve in the direction sought with a large enough effect; an effect the other way counts as inactive or inconclusive)
Outline: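 Image-based: LipidTOX Red pit count/intensity per well and per cell; HepG2, 24 h compound at 37 C, PFA fixation, Hoechst counterstain.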

SMILES	Potency [1]	Potency [2]	Potency [3]	Potency [4]	Potency [5]	Potency [6]	Potency [7]	Potency [8]	Potency [9]	Potency [10]	Potency [11]	Potency [12]	Potency [13]	Potency [14]	Potency [15]	Potency [16]	Potency [17]	Potency [18]	Potency [19]	outcome [20]
CN(N=O)c1ccc([N+](=O)[O-])cc1	inactive	inactive	inactive	43.6 µM (active)	inactive	inactive	inactive	inactive	inactive	inactive	inactive	inactive	inactive	inactive	inactive	inactive	inactive	inactive	–	–
CCOP(=O)(OCC)Oc1ccc([N+](=O)[O-])cc1	inactive	inactive	inactive	inactive	inactive	inactive	inactive	inactive	inactive	inactive	inactive	inactive	inactive	–	inactive	inactive	–	–	–	–
O=C(OC1CCCCC1)c1ccccc1C(=O)OC1CCCCC1	inactive	inactive	inactive	inactive	inactive	inactive	inactive	inactive	inactive	inactive	inactive	inactive	inactive	inactive	inactive	inactive	inactive	inactive	–	–
ClCc1cccc(Cl)c1	inactive	inactive	inactive	inactive	inactive	inactive	inactive	inactive	inactive	inactive	inactive	inactive	–	inactive	inactive	inactive	inactive	inactive	inactive	–
CCC(Br)(CC)C(=O)NC(N)=O	inactive	inactive	inactive	inactive	inactive	inactive	inactive	inactive	inactive	inactive	inactive	inactive	–	–	inactive	inactive	inactive	inactive	–	–
c1ccc(CN2CCNCC2)cc1	inactive	inactive	inactive	inactive	inactive	inactive	inactive	inactive	inactive	inactive	inactive	inactive	–	–	inactive	inactive	inactive	inactive	–	inactive
Nc1nc(N)nc(N)n1	inactive	inactive	inactive	inactive	inactive	inactive	inactive	inactive	inactive	inactive	inactive	inactive	–	–	inactive	inactive	inactive	inactive	–	–
O=NN1CCNCC1	inactive	inactive	inactive	inactive	inactive	inactive	inactive	inactive	inactive	inactive	inactive	inactive	–	inactive	inactive	inactive	inactive	inactive	–	–
O=C(O)C(F)(F)C(F)(F)C(F)(F)C(F)(F)C(F)(F)C(F)(F)C(F)(F)C(F)(F)C(F)(F)F	inactive	inactive	inactive	inactive	inactive	inactive	inactive	inactive	inactive	inactive	inactive	inactive	–	inactive	inactive	inactive	inactive	inactive	–	–
ClCc1ccccc1	inactive	inactive	inactive	inactive	inactive	inactive	inactive	inactive	inactive	inactive	inactive	inactive	–	inactive	inactive	inactive	inactive	–	–	–
CCOP(=S)(Oc1ccc([N+](=O)[O-])cc1)c1ccccc1 (stereo not drawn)	inactive	inactive	inactive	inactive	inactive	inactive	inactive	inactive	inactive	inactive	inactive	inactive	inactive	–	inactive	inactive	inactive	–	–	–
O=C(O)COc1ccc(Cl)cc1	inactive	inactive	inactive	inactive	inactive	inactive	inactive	inactive	inactive	inactive	inactive	inactive	inactive	–	inactive	inactive	inactive	inactive	–	–
CC(C)(CCl)C(=O)Cl	inactive	inactive	inactive	inactive	inactive	inactive	inactive	inactive	inactive	inactive	inactive	inactive	inactive	–	inactive	inactive	inactive	–	–	–
CC1C(=O)C[C@]2(C(C)C)C[C@H]12 (stereo partly drawn)	inactive	inactive	inactive	inactive	inactive	inactive	inactive	inactive	inactive	inactive	inactive	inactive	–	–	inactive	inactive	inactive	–	–	–
Clc1cc(Cl)c(Cl)c(Cl)c1	inactive	inactive	inactive	inactive	inactive	inactive	inactive	inactive	inactive	inactive	inactive	inactive	–	–	inactive	inactive	inactive	inactive	–	–
CCOP(=O)(OCC)SCCSCC	inactive	inactive	inactive	inactive	inactive	inactive	inactive	inactive	inactive	inactive	inactive	inactive	inactive	–	inactive	inactive	inactive	–	–	–
Cl/C=C\Cl	inactive	inactive	inactive	inactive	inactive	inactive	inactive	inactive	inactive	inactive	inactive	inactive	–	–	inactive	inactive	inactive	inactive	–	–
CC/C(=N\OC/C=C/Cl)C1=C(O)CC(C2CCOCC2)CC1=O (stereo not drawn)	inactive	inactive	inactive	inactive	inactive	inactive	inactive	inactive	inactive	inactive	inactive	inactive	inactive	–	inactive	inactive	inactive	inactive	–	–

SMILES	Potency [1]	Potency [2]	Potency [3]	Potency [4]	Potency [5]	Potency [6]	Potency [7]	Potency [8]	Potency [9]	Potency [10]	Potency [11]	Potency [12]	Potency [13]	Potency [14]	Potency [15]	Potency [16]	Potency [17]	Potency [18]	Potency [19]	outcome [20]
C/C=C/C=O	inactive	inactive	inactive	inactive	inactive	inactive	inactive	inactive	inactive	inactive	inactive	inactive	–	–	inactive	inactive	inactive	inactive	–	–
Cc1ccc(N)cc1C	inactive	inactive	inactive	inactive	inactive	inactive	inactive	inactive	inactive	inactive	inactive	inactive	inactive	–	inactive	inactive	inactive	inactive	–	–
CC(Cl)C(C)Cl (stereo not drawn)	inactive	inactive	inactive	inactive	inactive	inactive	inactive	inactive	inactive	inactive	inactive	inactive	inactive	–	inactive	inactive	inactive	inactive	–	–
C=CC(=O)OC	inactive	inactive	inactive	inactive	inactive	inactive	inactive	inactive	inactive	inactive	inactive	inactive	inactive	–	inactive	inactive	inactive	inactive	–	–
N#CCc1ccccc1	inactive	inactive	inactive	inactive	inactive	inactive	inactive	inactive	inactive	inactive	inactive	inactive	inactive	–	inactive	inactive	inactive	–	–	–
Nc1nc(=S)[nH][nH]1	inactive	inactive	inactive	inactive	inactive	inactive	inactive	inactive	inactive	inactive	inactive	inactive	–	–	inactive	inactive	inactive	–	–	–
COc1nn(C(=O)NS(=O)(=O)c2ccccc2OC(F)(F)F)c(=O)n1C	inactive	20 µM (active)	39.9 µM (active)	39.9 µM (active)	31.7 µM (active)	inactive	inactive	inactive	22.4 µM (active)	inactive	39.9 µM (active)	inactive	inactive	–	inactive	inactive	inactive	inactive	–	–
CCOP(O)OCC	inactive	inactive	inactive	inactive	inactive	inactive	inactive	inactive	inactive	inactive	inactive	inactive	inactive	–	inactive	inactive	inactive	inactive	–	–
N#Cc1ccc(Cl)cc1	inactive	inactive	inactive	inactive	inactive	inactive	inactive	inactive	inactive	inactive	inactive	inactive	inactive	–	inactive	inactive	inactive	inactive	–	–
O=S1(=O)OC(c2cc(Br)c(O)c(Br)c2)(c2cc(Br)c(O)c(Br)c2)c2ccccc21	10 µM (active)	inactive	inactive	inactive	inactive	inactive	inactive	inactive	inactive	6.34 µM (active)	inactive	14.1 µM (active)	–	17.7 µM (active)	3.97 µM (active)	–	14.1 µM (active)	15.8 µM (active)	5.6 µM (active)	–
C=CC(=O)OC(C)(C)C	inactive	inactive	inactive	inactive	inactive	inactive	inactive	inactive	inactive	inactive	inactive	inactive	–	–	inactive	inactive	inactive	inactive	–	–
O=C=Nc1ccc(Cl)cc1	inactive	inactive	inactive	inactive	inactive	inactive	inactive	inactive	inactive	inactive	inactive	inactive	inactive	–	–	inactive	inactive	–	–	–
CCCCN=C=O	inactive	inactive	inactive	inactive	inactive	inactive	inactive	inactive	inactive	inactive	inactive	inactive	inactive	–	inactive	inactive	inactive	–	–	–
CCn1cc[n+](C)c1	inactive	inactive	inactive	inactive	inactive	inactive	inactive and 1.75 µM (active)	inactive	inactive	inactive	inactive	inactive	inactive	–	inactive	inactive	inactive	inactive	–	–
Cc1ccccc1CCl	inactive	inactive	inactive	inactive	inactive	inactive	inactive	inactive	inactive	inactive	inactive	inactive	inactive	–	inactive	inactive	inactive	inactive	–	–
Brc1ccc(Oc2ccccc2)cc1	inactive	50.2 µM (active) and 21.9 µM (active)	inactive	inactive	inactive	inactive	inactive	inactive	inactive	inactive	inactive	inactive	–	–	inactive	inactive	inactive	inactive	–	–
O=C(CCl)c1ccc(Cl)cc1Cl	inactive	8.49 µM (active)	inactive	23.9 µM (active)	inactive	inactive and 16.9 µM (active)	4.77 µM (active)	inactive	inactive	inactive	inactive	inactive	–	inactive	inactive	inactive	33.5 µM (active)	–	13.3 µM (active)	inactive
